Records with an inconclusive call do not appear. Active and inactive are the calls of the source. The calls were made as follows: active = hit-call score of the fitted dose curve at least 0.9, where 1 is the maximum; inconclusive = response in the unintended direction; inactive = score below 0.9.
assay: Tanguay_ZF_120hpf_NC_legacy: (Legacy) Oregon State University Tanguay Lab 120 Hour Post-fertilization zebrafish Assay for Notochord and Tail Malformation (AID 2283656)
Description: Tanguay_ZF_120hpf_legacy is a whole embryo, multiplexed endpoint assay using zebrafish larvae exposed for 120 hours post fertilization on a 96-well plate.Tanguay_ZF_120hpf_NC_legacy is one of one assay component(s) measured or calculated from the Tanguay_ZF_120hpf_legacy assay. It is designed to make measurements of zebrafish development as detected with brightfield microscopy of developing zebrafish embryos.Data from the assay component Tanguay_ZF_120hpf_NC_legacy was analyzed into 1 assay endpoints. This assay endpoint, Tanguay_ZF_120hpf_NC_legacy, was analyzed in the positive analysis fitting direction relative to DMSO as the negative control and baseline of activity. Using a type of morphology reporter, gain-of-signal activity can be used to understand changes in developmentals as they relate to the whole embryo. To generalize the intended target to other relatable targets, this assay endpoint is annotated to the zebrafish development intended target family, where the subfamily is embryonic notochord morphogenesis.
Zebrafish husbandry: Tropical 5D wild-type adult zebrafish were housed in at an approximate density of 1000 per 100 gallon tank at the Sinnhuber Aquatic Research Laboratory, Oregon State University, Corvallis, OR. Each tank was kept at standard laboratory conditions of 28C on a 14-h light/10-h dark photoperiod in fish water consisting of reverse osmosis water supplemented with a commercially available salt (Instant Ocean). Spawning funnels were placed into the tanks the night prior, and embryos were collected and staged. To increase bioavailability, the chorion was enzymatically removed using pronase (63.6mg/ml, >/= 3.5U/mg, Sigma-Aldrich: P5147) at 4 hours post fertilization (hpf) using a custom automated dechorionator.Chemical exposures: Six hpf dechorionated embryos were placed 1 embryo per well in a 96-well plate prefilled with 90 ul of EM using automated embryo placement systems (AEPS). Ten microliters of each row of dilution plate 2 was added to 2 exposure plates. The final DMSO concentration used was 0.64% (vol/vol). Thirty-two embryos were also exposed to 5uM trimethyltin chloride (positive control). Plates were sealed to prevent evaporation and foil covered to reduce light exposure and kept in a 28C incubator. Embryos were statically exposed until 120 hpf. At 24 hpf, embryos were assessed for photomotor response using a custom photomotor response analysis tool (PRAT) and for developmental toxicity endpoints (MO24: mortality at 24 hpf, DP: developmental progression, SM: spontaneous movement, and NC: notochord distortion). At 120 hpf, locomotor activity was measured using Viewpoint Zebralab and assessed for 18 endpoints. Zebrafish acquisition and analysis program (ZAAP), a custom program designed to inventory, acquire, and manage zebrafish data, was used to collect developmental endpoints as either present or absent (i.e., binary responses were recorded). If mortality occurred for an embryo (at either 24 or 120 hpf), the non-mortality endpoints were not measured.

Row | Compound | outcome
1 | Oc1cccc2cccnc12 | inactive
2 | CCN1CCC2(CC1)COc1cc3c(cc12)N(C(=O)c1ccc(-c2ccc(-c4nnc(C)o4)cc2C)cc1)CC3 | inactive
3 | CC(C)(C)c1cc(O)ccc1O | inactive
4 | O=C(O)C(F)(F)C(F)(F)C(F)(F)C(F)(F)C(F)(F)C(F)(F)C(F)(F)C(F)(F)C(F)(F)C(F)(F)F | inactive
5 | CC(=O)[O][Hg][c]1ccccc1 | inactive
6 | NC(=O)O | inactive
7 | CC(C)(C)CC(C)(C)c1ccc(O)cc1 | inactive
8 | CCOP(=S)(OCC)Oc1nc(Cl)c(Cl)cc1Cl | inactive
9 | Cc1ccccc1N | inactive
10 | ClCC(Cl)CCl | inactive
11 | C=CC(=O)OCCCCCC(C)C | inactive
12 | C[C@]12CCC(=O)C[C@@H]1CC[C@@H]1[C@@H]2CC[C@]2(C)[C@@H](O)CC[C@@H]12 | inactive
13 | O=[N+]([O-])c1ccc(O)c([N+](=O)[O-])c1 | inactive
14 | CCCCCCCCc1ccc(O)cc1 | inactive
15 | O=c1[nH]c(=O)[nH]c(=O)[nH]1 | inactive
16 | O=C(O)C(Cl)(Cl)Cl | inactive
17 | CC12CC1(C)C(=O)N(c1cc(Cl)cc(Cl)c1)C2=O (stereo unspecified) | inactive
18 | CCC(=O)C(CC(C)N(C)C)(c1ccccc1)c1ccccc1 (stereo unspecified) | inactive
19 | O=C1C2(Cl)C3(Cl)C4(Cl)C(Cl)(Cl)C5(Cl)C3(Cl)C1(Cl)C5(Cl)C24Cl (stereo unspecified) | inactive
20 | CN(C)N=O | inactive
21 | CCOP(=S)(OCC)SCSP(=S)(OCC)OCC | inactive
22 | C=C(C)C(=O)[O][Sn]([CH2]CCC)([CH2]CCC)[CH2]CCC | inactive
23 | O=C(O)C(F)(F)C(F)(F)C(F)(F)C(F)(F)C(F)(F)C(F)(F)F | inactive
24 | ClC1(Cl)C2(Cl)C3(Cl)C4(Cl)C(Cl)(Cl)C5(Cl)C3(Cl)C1(Cl)C5(Cl)C24Cl (stereo unspecified) | inactive
25 | COc1cc(-c2ccc(N)c(OC)c2)ccc1N | inactive
26 | O=C(Nc1ccc2[nH]ccc2c1)c1cc2cc(F)ccc2n1Cc1cccc(F)c1 | inactive

Source: PubChem BioAssay (EPA / NIEHS)
